The source of these data is PubChem BioAssay.

The target of one assay is Follistatin (Homo sapiens) (UniProt P19883). Nature of the assay: FST protein binding to printed compounds – biochemical, small-molecule microarray, 635/667 nm fluorescence, primary screen (AID 1132). The settings on record: 635 nm fluorescence, higher = more signal.
Sequence of Follistatin (Homo sapiens) (P19883 whole entry, looked up): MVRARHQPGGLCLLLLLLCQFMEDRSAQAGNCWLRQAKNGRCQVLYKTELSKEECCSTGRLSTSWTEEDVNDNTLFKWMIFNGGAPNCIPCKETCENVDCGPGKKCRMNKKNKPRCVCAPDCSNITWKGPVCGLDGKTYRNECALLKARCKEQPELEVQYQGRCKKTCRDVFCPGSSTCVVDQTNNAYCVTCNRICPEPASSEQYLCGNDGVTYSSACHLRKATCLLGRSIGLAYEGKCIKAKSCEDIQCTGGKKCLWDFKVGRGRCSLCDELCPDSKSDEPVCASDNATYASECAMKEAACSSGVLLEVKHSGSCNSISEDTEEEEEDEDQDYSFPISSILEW
Regarding `O=C(N1CCOCC1)[C@@]1(Cc2ccccc2)COC(c2ccc(OCCCO)cc2)=N1`, the composite z-score was -0.119.

For `C=CCC(OC(C)=O)[C@@H]1[C@@H](N(Cc2ccc(-c3cccc(C(F)(F)F)c3)o2)C(=O)c2ccc(-c3ccccc3)cc2)c2cc(OCCCO)ccc2N1C(=O)c1ccc2ccccc2c1` (some centres not stated), the composite z-score is 1.02.

Consider `[N-]=[N+]=NCc1ccccc1[C@@H]1OC(c2ccc(OCCCO)cc2)=N[C@]1(Cc1ccccc1N=[N+]=[N-])C(=O)NCC(O)CO` (some centres not stated), for which the composite z-score worked out at 1.05.

Consider `CCCNC(=O)[C@@]1(c2ccc([N+](=O)[O-])cc2)CC(=O)N(C(C)C)[C@@H]1c1ccc(CO)cc1`, for which the composite z-score was -0.742.

For `CC(C)N1C(=O)C[C@@](C(=O)NCCN2CCOCC2)(c2ccc([N+](=O)[O-])cc2)[C@H]1c1ccc(CO)cc1`, the composite z-score was determined as 0.178.

In turn, `CCCC[C@H]1OB(O)C[C@H]2C1=C(COc1ccccc1)C[C@H]1C(=O)C=CC(=O)[C@H]12` registered a composite z-score of 1.06.

`CC(C)[Si](C#CCCc1ccccc1)(O[C@H](c1ccccc1)c1cn(Cc2ccccc2)nn1)C(C)C`: the composite z-score was found to be 0.709.

For another assay, the target named is Fibroblast growth factor 2 (Homo sapiens) (UniProt P09038). Nature of the assay: basic fibroblast growth factor binding to printed compounds – biochemical, small-molecule microarray, 635/667 nm fluorescence, primary screen (AID 1133). The settings on record: FGF2, fluorescence 635/667, higher = more signal.
Sequence of Fibroblast growth factor 2 (Homo sapiens) (P09038 whole entry, looked up): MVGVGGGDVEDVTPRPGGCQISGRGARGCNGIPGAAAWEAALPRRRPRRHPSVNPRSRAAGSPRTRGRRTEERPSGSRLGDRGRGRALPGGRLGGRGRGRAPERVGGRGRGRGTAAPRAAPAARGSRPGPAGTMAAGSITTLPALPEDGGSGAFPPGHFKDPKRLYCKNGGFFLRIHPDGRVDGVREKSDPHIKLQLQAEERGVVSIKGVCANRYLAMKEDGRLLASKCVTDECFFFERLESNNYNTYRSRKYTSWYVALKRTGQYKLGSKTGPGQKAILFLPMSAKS
With `C[C@@H]1ON(c2ccccc2)[C@H](c2ccccc2)[C@H]1C(=O)O`, the composite z-score was determined as 0.931.

`C[C@]1(C(=O)O)c2ccccc2C(=O)N(Cc2cc(F)cc(C(F)(F)F)c2)[C@H]1c1ccc(CO)cc1` came in with a composite z-score of 0.299.

Turning to `COCCOC(=O)N1C(=O)[C@@]2(c3cc(C#CCCO)ccc31)[C@H](c1ccccc1OCCO)N1[C@H](c3ccccc3)[C@H](c3ccccc3)OC(=O)[C@H]1[C@@H]2C(N)=O`, the composite z-score was 0.963.

As to `O=C1[C@H]2C=C(I)[C@H](C[C@@H]2OCCCCCCO)[C@@]12CO2`, the composite z-score came out at 0.888.

`C=CCOC(=O)[C@@H]1[C@H]2C(=O)O[C@H](c3ccccc3)[C@H](c3ccccc3)N2[C@H](c2ccc(OCCOC(=O)[C@H]3C[C@H]4C(=O)N[C@@H](CCCCN(C)C)C(=O)N4[C@H]3c3ccc(O)cc3)cc2)[C@@]12C(=O)Nc1ccc(I)cc12` displayed a composite z-score of 1.37.

Consider `O=C(NCc1ccccc1)[C@@H]1c2ccccc2C(=O)N(Cc2cc(C(F)(F)F)cc(C(F)(F)F)c2)[C@H]1c1ccc(CO)cc1`, for which the composite z-score was determined as 1.06.

As to `CCCC[C@H]1C[C@@H]1[C@@H]1N(C(C)=O)[C@H](c2cccc(OC)c2)CC12CC2`, the composite z-score is -0.532.

With `CCOC(=O)C1=CCC(c2cc3ccccc3[nH]2)N(CCN2CC(C(=O)OCC)=CCC2c2cc3ccccc3[nH]2)C1` (configuration not stated), the composite z-score turned out to be 0.0905.

With `C=C(CCCC)/C(=C/C[C@H](OC(C)=O)c1cccc(OCCO)c1)c1cnc2ccccc2c1`, the composite z-score was -0.183.

Molecule `CCCN1C(=O)[C@@]2(c3ccc([N+](=O)[O-])cc3)CC(=O)N(CC34CC5CC(CC(C5)C3)C4)[C@@H]2c2ccc(CO)cc21` gave a composite z-score of 1.12.

Take `COc1ccc(C(O)C2C=CC3C(=O)N(c4ccccc4)C(=O)C3N2Nc2ccc(C#N)cc2)cc1OCc1ccccc1` (configuration not stated): the composite z-score was -0.529.

Regarding `CC(C)NC(=O)[C@@]1(c2ccc([N+](=O)[O-])cc2)CC(=O)N(CC23CC4CC(CC(C4)C2)C3)[C@@H]1c1ccc(CO)cc1`, the composite z-score was 1.55.

For `CC1=C([C@H](O)CCc2ccccc2)[C@H](CO)n2c(=O)n(-c3ccccc3)c(=O)n2C1`, the composite z-score is 0.302.

In the case of `O=C(NC1CC1)[C@@H]1c2ccccc2C(=O)N(Cc2cc(C(F)(F)F)cc(C(F)(F)F)c2)[C@H]1c1ccc(CO)cc1`, the composite z-score was 0.0292.

In the case of `COC(=O)[C@@]1(Cc2ccccc2)N=C(c2ccc(OCCCO)cc2)O[C@H]1c1ccccc1CN=[N+]=[N-]`, the composite z-score stood at 1.02.

In the case of `O=C1c2ccccc2[C@@]2(Cc3ccccc3N(Cc3ccccc3)C2=O)[C@H](c2ccc(CO)cc2)N1Cc1ccccc1Cl`, the composite z-score is -0.395.

`CC(C)C[C@H]1NC(=O)C([C@@H](C)OCc2ccccc2)NC(=O)[C@@]23C(=O)N[C@@H](Cc4ccccc4)C2[C@H](C)[C@@]2(C)O[C@H]2C3/C=C/C/C=C\CNC1=O` (some centres not stated) came in with a composite z-score of 0.434.

Turning to `CC(C)=CCCC(C)=CC(O)C1C=CC2C(=O)NC(=O)C2N1Nc1ccc(Cl)cc1Cl` (configuration not stated), the composite z-score is -0.935.

With `CCCCC(=C=CC[C@H](O)c1ccc(CO)o1)CCO`, the composite z-score worked out at 0.662.

In turn, `CCOC(=O)C1=CC[C@@H](c2ccccc2)N(S(=O)(=O)c2ccc(C)cc2)[C@H]1c1ccccc1I` returned a composite z-score of 0.184.

In the case of `[N-]=[N+]=Nc1ccccc1[C@@H]1OC(c2ccc(OCCCO)cc2)=N[C@]1(CCS(=O)(=O)c1ccccc1)C(=O)NCC(O)CO` (some centres not stated), the composite z-score is -0.0365.

On to `N#Cc1ccc(NN2C(C(O)C3CC=CCC3)C=CC3C(=O)N(c4ccccc4)C(=O)C32)cc1` (configuration not stated), for which the composite z-score was determined as 1.05.

`CC(C)C[C@@H]1NC(=O)[C@@]23C(=O)N[C@@H](Cc4ccccc4)C2[C@H](C)[C@@]2(C)O[C@H]2C3/C=C/C/C=C\CNC(=O)CNC1=O` (some centres not stated) had a composite z-score of 0.766.

The molecule `COc1ccc([Si](C)(C)[C@H]2[C@H](CC(=O)N3CCC[C@H]3CO)O[C@@]3(C(=O)N(Cc4ccc(N5CCCCC5=O)cc4)c4ccccc43)[C@@H]2C)cc1` returned a composite z-score of 1.17.

`C=CCC(OC(C)=O)[C@@H]1[C@@H](N(Cc2cccc3ccccc23)C(=O)Cc2ccc(OC)cc2)c2cc(OCCCO)ccc2N1C(=O)c1ccc2ccccc2c1` (some centres not stated): the composite z-score is -0.0926.

Turning to `NC(=O)NCC#Cc1ccc2c(c1)[C@]1(C(=O)N2)[C@H](c2ccc(OCCO)cc2)N2[C@H](c3ccccc3)[C@H](c3ccccc3)OC(=O)[C@H]2[C@@H]1C(=O)O`, the composite z-score was -0.498.

`O=C1O[C@H](c2ccccc2)[C@H](c2ccccc2)N2[C@H]1[C@@H](C(=O)N1CCN(c3ncccn3)CC1)[C@]1(C(=O)Nc3ccc(C#CCCO)cc31)[C@H]2c1ccc(O)cc1`: the composite z-score was 0.115.

Molecule `C=C(CCCC)/C(=C/C[C@H](OC(=O)c1ccncc1)c1cccc(OCCO)c1)c1cnc2ccccc2c1` had a composite z-score of 0.688.

As for `O=C(N1CCOCC1)[C@@]1(Cc2ccccc2)COC(c2ccc(OCCCO)cc2)=N1`, the composite z-score is -0.445.

`C=CCC(OC(C)=O)[C@@H]1[C@@H](N(Cc2ccc(-c3cccc(C(F)(F)F)c3)o2)C(=O)c2ccc(-c3ccccc3)cc2)c2cc(OCCCO)ccc2N1C(=O)c1ccc2ccccc2c1` (some centres not stated): the composite z-score turned out to be 0.23.

As to `[N-]=[N+]=NCc1ccccc1[C@@H]1OC(c2ccc(OCCCO)cc2)=N[C@]1(Cc1ccccc1N=[N+]=[N-])C(=O)NCC(O)CO` (some centres not stated), the composite z-score amounted to 1.26.

With `CCCNC(=O)[C@@]1(c2ccc([N+](=O)[O-])cc2)CC(=O)N(C(C)C)[C@@H]1c1ccc(CO)cc1`, the composite z-score was -0.914.

For `CC(C)N1C(=O)C[C@@](C(=O)NCCN2CCOCC2)(c2ccc([N+](=O)[O-])cc2)[C@H]1c1ccc(CO)cc1`, the composite z-score is -0.588.

`CCCC[C@H]1OB(O)C[C@H]2C1=C(COc1ccccc1)C[C@H]1C(=O)C=CC(=O)[C@H]12` showed a composite z-score of 0.696.

The molecule `CC(C)[Si](C#CCCc1ccccc1)(O[C@H](c1ccccc1)c1cn(Cc2ccccc2)nn1)C(C)C` yielded a composite z-score of 0.368.
